Data reported in the supplement of paper PMC3334620.
Over roughly 33,000 sequences, “E-score (-0.5 to 0.5)” has its median near -0.016; the highest 2% begin near 0.3. The sample as a whole holds a higher share of the highest values than the screen did.

target: T1, Yer184c (UniProt P39961); assay: PBM E-score (8-mer binding enrichment) (E-score (-0.5 to 0.5)); higher = stronger / more preferred TF binding; settings: protein concentration: 100 nM; construct: GST-full length
T1 sequence: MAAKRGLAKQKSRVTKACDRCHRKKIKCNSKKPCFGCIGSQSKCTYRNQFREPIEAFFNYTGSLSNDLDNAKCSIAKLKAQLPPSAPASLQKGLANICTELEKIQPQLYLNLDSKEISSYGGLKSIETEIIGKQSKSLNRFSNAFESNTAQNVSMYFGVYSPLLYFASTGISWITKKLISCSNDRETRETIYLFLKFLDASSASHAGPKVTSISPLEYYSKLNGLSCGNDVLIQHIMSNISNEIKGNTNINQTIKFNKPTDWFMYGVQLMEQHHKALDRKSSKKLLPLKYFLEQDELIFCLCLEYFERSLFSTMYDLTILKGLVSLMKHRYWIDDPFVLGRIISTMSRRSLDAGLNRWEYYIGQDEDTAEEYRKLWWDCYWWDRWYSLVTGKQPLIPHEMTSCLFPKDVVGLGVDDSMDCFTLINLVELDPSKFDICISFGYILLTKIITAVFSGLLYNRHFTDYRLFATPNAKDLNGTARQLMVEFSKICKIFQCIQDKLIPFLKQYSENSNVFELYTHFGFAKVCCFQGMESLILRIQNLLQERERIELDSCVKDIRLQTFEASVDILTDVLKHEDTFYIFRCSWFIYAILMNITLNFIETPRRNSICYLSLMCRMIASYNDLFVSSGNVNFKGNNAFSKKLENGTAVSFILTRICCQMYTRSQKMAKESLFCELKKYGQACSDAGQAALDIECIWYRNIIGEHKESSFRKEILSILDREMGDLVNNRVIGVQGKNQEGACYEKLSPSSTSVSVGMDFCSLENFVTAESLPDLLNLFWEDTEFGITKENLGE
Procedure: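 Universal 'all 10-mer' protein binding microarrays (Agilent AMADID 015681) probed with GST-tagged S. cerevisiae TFs (full-length or DBD) made by in vitro transcription/translation (PURExpress), about 100-200 nM. Bound TF was detected with fluorescent anti-GST. Each ungapped 8-mer (which stands for itself and its reverse complement) is scored by the PBM enrichment score (E-score), a modified Wilcoxon-Mann-Whitney statistic from -0.5 to +0.5, computed with the Universal PBM Analysis Suite. Scale: above 0.35 generally sequence-specific binding.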

Sequence | PBM E-score
TACTGTCA | -0.0937
GTATCCCA | -0.0951
CCTCGGAG | 0.277
CCGCGGTA | 0.345
AAACAATA | 0.282
CGCGGAAA | 0.325
CCGCGCGC | 0.154
CGTAAGCA | -0.252
ACGCCGCC | -0.0562
CTGCCGAA | 0.297
TAGTATGA | 0.129
AAAACTTA | 0.245
GGCGCCGA | 0.337
GATCTGAC | -0.0541
CGGATCAC | 0.277
ATAATTAT | 0.386
CTCTTATA | 0.145
AAAATGTA | -0.017
ATTGGTAG | -0.0488
AGCATTTA | 0.0356
ATGCCCCG | -0.139
CCAGACCC | -0.262
GGGCTAGA | -0.183
GACGGCAA | 0.148
AAGCTAAT | 0.162

Sequence | PBM E-score
GCCGCGAA | -0.0654
CCTTCTTC | -0.19
TGCAAACA | -0.168
GGATTCGA | -0.0994
AAGAAATA | 0.163
AGCGGCCA | -0.161
CGGCCGAA | 0.415
ATTTTCGG | 0.377
ACAGCGAA | 0.117
ACGGATTC | 0.197
AGGAACAG | -0.19
ATACGGAT | 0.196
CGGAGATA | 0.406
GCCGGCAC | 0.422
AGTCGGAC | 0.0344
AACATGGC | -0.317
AACCGGGG | -0.0803
GTCGCGAC | 0.315
ACCGGCGC | 0.226
CGGAACGC | 0.241
AGTTCCCG | 0.223
AGTTCCGC | 0.305
CGCCATGA | -0.155
GACTCCGA | -0.0256
ATGGCCCC | -0.162

Sequence | PBM E-score
CTTCAAGA | 0.171
CACTTATC | -0.0553
ACCGGTAA | 0.217
ATAAATTA | 0.316
ATTCTGCC | 0.201
CGGAACAA | 0.39
GGGATAGA | -0.186
GACCTAAA | 0.0912
ATTGTTCC | 0.267
ACCTTCAT | -0.00129
AGCGCCAA | -0.231
CCACCGGA | 0.346
ATATCCGA | 0.343
CAGTGTGA | 0.0148
AACATCCC | 0.141
CAACTTTC | 0.0846
GCCGAGGC | 0.386
CAGCCGTA | 0.142
ATCTCCAG | -0.0032
CGGCCACA | 0.194
GGACCCAA | -0.081
TGCCGCAA | 0.135
AACGGATC | 0.306
AGCTTGGA | -0.226
CTATCCGA | 0.119

Sequence | PBM E-score
CCGGCCCA | 0.181
ATGGCCTC | -0.106
GCGGCCGA | 0.242
GCAGAGCA | 0.0245
CGCCACCG | -0.156
CCTGAAAC | 0.15
AAGGCTAT | -0.0663
CATTAGGG | -0.12
TATTCCCA | 0.0619
ACACTGGA | 0.0234
ACAGCCGC | -0.0252
ACACAGGT | -0.289
ACAGCCCA | -0.0828
CGAGGTTA | -0.00293
CCCGGACA | 0.283
ACCCGGCC | 0.255
GCTCCAAA | -0.0747
CTTTAAAC | -0.052
GCTGCCGA | 0.292
ATTCCGAA | 0.388
GCGCTTTA | 0.0325
CTACCGAA | 0.105
CCGTTCCA | 0.0249
ATGAACAG | 0.17
AAGGAAAT | 0.107

Sequence | PBM E-score
CGGACCAG | 0.185
AGTTTCCA | 0.111
AATTCCGC | 0.208
AGCCCGGC | 0.309
ACGTTAGT | -0.0893
TCCGGCAA | 0.339
ACGGAACA | 0.303
GAAGTAAC | 0.0995
AGCCCGGG | 0.268
ATTCTGCA | 0.124
AGCCCTCC | -0.201
ACAATTGT | 0.097
GGTTCCGA | 0.278
ACCCCACA | -0.308
CCATAGAG | -0.11
GTAATTAA | 0.143
ATCGCAGA | -0.132
AACGGCCG | 0.3
CACCCGGC | 0.15
ATATTCCC | 0.176
ATTTAGAC | 0.121
AGCCGAAC | 0.279
ACCAGACT | -0.0238
CTGCCGGC | 0.369
CCCCATCG | -0.0742

Sequence | PBM E-score
CGGCATGA | 0.313
CCGGATAG | 0.342
ATTAAAAA | 0.323
GCCGAATA | 0.361
CCTGCATA | -0.105
CGCGGAGA | 0.308
ATCCCGGA | 0.274
ATCCGAAG | 0.302
CCGGGACC | 0.342
ATTTGCCG | 0.306
AGGAATTG | -0.0124
GAGCCGGC | 0.406
AAATGATT | 0.316
ATCAATGA | 0.2
CGGGCTAA | 0.0904
CCGGCAAC | 0.293
CTTGTTTC | 0.0564
CCGCCGCA | 0.0998
ACGGACGA | 0.237
ACGAAGAA | 0.258
ACCGGACT | 0.101
GAAATTAA | 0.337
ACAATCGT | -0.28
AGCCGAAG | 0.14
AGAAATAA | 0.19

Sequence | PBM E-score
ATCGGAGA | 0.216
ACCCCGGA | 0.142
GAGCCGCC | 0.0613
TAAGCTAA | 0.138
CGGCTAGA | 0.306
CAAAACCG | 0.116
CGCATGAG | -0.284
CATGTGAA | -0.0476
GGCGGATA | 0.0758
GAGTTAGC | -0.0328
TGGAACAA | 0.195
AACCGACG | 0.189
GATCGGAC | 0.322
ACCGGAGC | 0.247
AGGATAAC | -0.197
ATATAACA | 0.309
GTCCCCGA | -0.142
AATCGGCT | 0.349
GAAGCCGA | 0.287
ATCTCGGA | 0.31
GAAGCGTA | -0.0311
GATATATA | 0.349
TACCGGGA | 0.207
CGATGCTA | 0.084
CGTAAGTC | -0.00193

Sequence | PBM E-score
ATATGAAT | 0.156
CCCTCATA | -0.288
CTCCAGAG | -0.154
AGTCCGAT | 0.19
AACCGAGA | 0.229
CGGGCTTC | 0.169
CCGCTGCG | -0.122
GGAGTACC | -0.219
AAGCCACC | -0.342
CGGCCTTA | 0.291
AGTCCGAG | 0.268
ATAACAAG | 0.209
AAGCCGCA | 0.161
AAACCTGG | -0.147
ACCCTAGC | -0.109
TAGCCGCA | -0.0301
AATCGGCA | 0.289
GCTACAGA | -0.185
CCGCAAAC | 0.144
TCCGAGCA | 0.329
GTCGGCTA | 0.153
AGTGAGAA | 0.118
ACCCCGGC | 0.0581
GTGCAGAA | 0.0359
TCATAGGA | -0.0683

Sequence | PBM E-score
ATAGTGCA | 0.104
CGCGGATC | 0.13
CCCCGGCA | 0.0621
AAGCCGGA | 0.411
GCGAATAA | 0.0477
AGATCCGG | 0.263
CGGAACCG | 0.364
CTTCCTGC | -0.314
CGGATAAC | 0.34
GACTGGTA | 0.00991
TATTCGGA | 0.356
CCTCGGAC | 0.17
CGGCGAAA | 0.35
CGATCCGA | 0.305
AACGCCGT | 0.119
ATGAGTAA | 0.0956
GACTCAAC | 0.0381
CCGGCTCC | 0.293
GGCCTCCA | -0.0306
